# Reference: PubChem BioAssay (NCATS)
# Results filed as inconclusive are left out. Entries that show only a call come without a potency. The source made the active and inactive calls. Calls come from the whole dose curve; as a rule, active = well fitted inhibition curve with a large enough effect; inconclusive = small, poorly fitted or top-dose-only effect; inactive = no such curve, though single readings can be large or run the other way.
# Target: Retinaldehyde dehydrogenase 3 (Homo sapiens) (UniProt P47895)
# Assay: qHTS for Inhibitors of the Aldehyde Dehydrogenase Family (ALDH1A3) Primary screen (AID 2061315)
# Conditions: ALDH inhibition qHTS; series mostly up to 56 µM
row,Compound,Potency
1,NC(=O)N1CCN(c2nc(-c3ccc(Br)cc3)cs2)CC1,inactive
2,Cc1cnc(-c2ccccc2C(C)C)nc1NCC1CN(c2cccnc2)C1,inactive
3,COc1cccc(-c2no[n+]([O-])c2C#N)c1,inactive
4,Cc1cnc(-c2ccccc2C(C)O)nc1NCC1CCN(c2cccnc2)CC1 (stereo not given),inactive
5,C[C@H]1[C@H](/C=C/c2ccc(-c3ccccc3C#N)cn2)[C@@H]2[C@@H](C)OC(=O)[C@@H]2C[C@@H]1C,inactive
6,CCOc1ccccc1-c1nnc2n1N=C(c1cccc(OC)c1)CS2,inactive
7,O=C(Nc1cncc(O)c1)c1cccs1,inactive
8,O=C1CC(c2ccccc2)CC2=C1C1(CCCC1)N=C(Nc1nc3ccccc3o1)N2 (stereo not given),inactive
9,CC(=O)NC(c1ccco1)c1cc(Cl)c2ccc(N3CCCCC3)nc2c1O (stereo not given),inactive
10,N#CC1CCN(c2nc(-c3ccc(Br)cc3)cs2)CC1,inactive
11,CS(=O)(=O)c1ccc(C(=O)OCC(=O)N2Cc3ccccc3C2)cc1[N+](=O)[O-],inactive
12,CN1CCN(c2cccc(CNc3nn4c(=O)c5ccccc5nc4s3)c2)CC1,inactive
13,Clc1ncoc1-c1c[nH]c2ccccc12,inactive
14,C#Cc1nc(Nc2cccc(Cl)c2)nc(NC2CCCC2)n1,inactive
15,O=C1c2ccccc2NC(c2ccc(-c3ccccc3F)o2)N1O (stereo not given),inactive
16,NC(=O)C1CCN(c2nc(-c3ccc(F)cc3)cs2)CC1,inactive

row,Compound,Potency
1,O=C(CN1C(=O)CC(c2ccco2)Sc2ccccc21)Nc1ccccc1F (stereo not given),inactive
2,N#CN1CCC(NS(=O)(=O)c2ccc(F)cc2)CC1,inactive
3,O=C(/C=C/c1ccc([N+](=O)[O-])o1)Nc1cccc([S+](=O)([O-])Nc2ccccc2F)c1,inactive
4,NC(=O)C1CCN(c2ncc(-c3cccc(N4CCOCC4)c3)s2)CC1,inactive
5,O=C1CCCC2=C1C(c1[nH]ncc1Cl)NC(=NCc1ncc[nH]1)N2 (stereo not given),inactive
6,CCOC(=O)C1CCN(c2nc(-c3ccc(Br)cc3)cs2)CC1,inactive
7,FC(F)(F)c1cc(-c2ccc(CNc3nc(-c4ccncc4)nc4ccccc34)cc2)ccn1,inactive
8,Brc1ccc(-c2csc(N3CCC(c4nn[nH]n4)CC3)n2)cc1,inactive
9,Cc1cc(C=CC#N)cc(C)c1Nc1nc(Nc2ccc3c(c2)CCC3)c2[nH]cnc2n1,inactive
10,Cc1c(P(=O)(c2ccccc2)c2ccccc2)c2ccccc2n1C,inactive
11,O=C1Nc2ccccc2/C1=C\c1ccc(O)c(F)c1,inactive
12,NC(=O)C1CCN(c2ncc(-c3cccc(N4CCCC4)c3)s2)CC1,inactive
13,COc1ccc(C2=Nn3c(nnc3-c3ccccc3O)SC2)cc1,inactive
14,O=C(Nc1cncc(NC(=O)c2cccs2)c1)c1cccs1,inactive
15,N#Cc1cc(C2=Nc3ccc(Br)cc3NC(=O)C2)ccn1,inactive
16,COc1cc(O)c(C(CC(=O)N2CCCC(C(C)C)C2)c2ccc3c(c2)OCO3)c(OC)c1 (stereo not given),inactive

# Target: Aldehyde dehydrogenase 1A1 (Homo sapiens) (UniProt P00352)
# Assay: qHTS for Inhibitors of the Aldehyde Dehydrogenase Family (ALDH1A1) Confirmatory screens (AID 2061316); note: nearly all actives have a fitted effect of over 65% in size; note: potency is the fitted concentration of half-maximal effect
# Conditions: ALDH inhibition qHTS; series mostly up to 47.3 µM
row,Compound,Potency
1,NC(=O)N1CCN(c2nc(-c3ccc(Br)cc3)cs2)CC1,inactive
2,Cc1cnc(-c2ccccc2C(C)C)nc1NCC1CN(c2cccnc2)C1,8.96 µM (active)
3,COc1cccc(-c2no[n+]([O-])c2C#N)c1,inactive
4,C[C@H]1[C@H](/C=C/c2ccc(-c3ccccc3C#N)cn2)[C@@H]2[C@@H](C)OC(=O)[C@@H]2C[C@@H]1C,1.27 µM (active)
5,O=C1CC(c2ccccc2)CC2=C1C1(CCCC1)N=C(Nc1nc3ccccc3o1)N2 (stereo not given),inactive
6,CC(=O)NC(c1ccco1)c1cc(Cl)c2ccc(N3CCCCC3)nc2c1O (stereo not given),2.25 µM (active)
7,O=C(CN1C(=O)CC(c2ccco2)Sc2ccccc21)Nc1ccccc1F (stereo not given),2.52 µM (active)
8,N#CN1CCC(NS(=O)(=O)c2ccc(F)cc2)CC1,inactive
9,O=C(/C=C/c1ccc([N+](=O)[O-])o1)Nc1cccc([S+](=O)([O-])Nc2ccccc2F)c1,7.98 µM (active)
10,NC(=O)C1CCN(c2ncc(-c3cccc(N4CCOCC4)c3)s2)CC1,6.34 µM (active)
11,O=C1CCCC2=C1C(c1[nH]ncc1Cl)NC(=NCc1ncc[nH]1)N2 (stereo not given),inactive
12,CCOC(=O)C1CCN(c2nc(-c3ccc(Br)cc3)cs2)CC1,inactive
13,Cc1ccccc1C#Cc1ccc(CCC(=O)O)cc1,inactive
14,Cc1c(P(=O)(c2ccccc2)c2ccccc2)c2ccccc2n1C,10.1 µM (active)
15,O=C1Nc2ccccc2/C1=C\c1ccc(O)c(F)c1,inactive
16,NC(=O)C1CCN(c2ncc(-c3cccc(N4CCCC4)c3)s2)CC1,3.57 µM (active)
17,O=C(Nc1cncc(NC(=O)c2cccs2)c1)c1cccs1,inactive
18,N#Cc1cc(C2=Nc3ccc(Br)cc3NC(=O)C2)ccn1,inactive
